A selection: hits, their analogues and other compounds. The true share with any hit is near 3%.
SENP6 inh: SENP6 protease inhibition. Q9GZR1. Recombinant SENP6 catalytic domain, aminoluciferin luminescence. inhibition, % at 10 µM. actives 1.8% (n = 330,000). AID 2599;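 active = inhibition above about 50% at the single tested dose, limit read from the data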;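 also: plate controls were DMSO wells with enzyme for no effect and DMSO wells lacking enzyme for full effect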
SENP7 block: blocks the human protease SENP7; actives 1.5% (n = 330,000); recombinant SENP7, Z-RLRGG-aminoluciferin luminescence, 40 min; Q9BQF6; AID 434973; inhibition, % at 5 µM;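 active = inhibition above about 50% at the single test dose, limit read from the data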;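 also: plate controls were DMSO with enzyme for no effect and no enzyme buffer wells for full effect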
SENP8 block-1: blocks the human protease SENP8 | Q96LD8 | purified SENP8, Z-RLRGG-aminoluciferin cleavage, luminescence | inhibition, % at 10 µM | actives 1.2% (n = 330,000) | AID 2540; in the data active = inhibition above about 50%
Target sequence (Q96LD8 whole entry, looked up): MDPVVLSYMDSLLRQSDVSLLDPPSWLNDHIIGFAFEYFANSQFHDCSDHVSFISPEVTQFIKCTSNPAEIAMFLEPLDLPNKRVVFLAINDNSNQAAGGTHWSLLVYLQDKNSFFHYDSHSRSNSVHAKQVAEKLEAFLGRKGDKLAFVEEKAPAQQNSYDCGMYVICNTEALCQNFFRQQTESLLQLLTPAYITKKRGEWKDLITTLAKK
PPC-1+TRAIL kill: kills PPC-1 cancer cells in the presence of TRAIL. PPC-1 cells + TRAIL, ATPLite viability luminescence. cell killing (% activity), % at 4 µM or 5 µM. actives 0.41% (n = 220,000). AID 1443;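 active = cell killing above 50% in the first pass at 4 µM, then a duplicate retest at 5 µM averaging 50% or more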;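 also: plate controls were cells with TRAIL plus DMSO for no effect and medium-only wells lacking cells for full effect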
SENP8 block-2: SENP8 (human) protease inhibition; Q96LD8; recombinant SENP8, Nedd8 substrate fluorescence; actives 0.64% (n = 360,000); inhibition, % at 20 µM; AID 602440; in the data active = inhibition mostly above about 40%, no sharp cut-off; inactive = mostly below about 27%
C8 TRAIL sens: caspase-8 TRAIL sensitization | actives 1% (n = 360,000) | inhibition (viability loss, TRAIL sensitization), % at 10 µM | NB7+C8 cells + TRAIL, ATPlite viability luminescence;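 active = compounds causing at least 50% loss of cell viability in the single-dose screen, relative to plate controls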
SENP8 confirm: human SENP8 inhibition, confirmed; shares compounds with SENP7 block; Recombinant SENP8, Z-RLRGG-aminoluciferin luminescence, 60 min; inhibition, % at 12.5 µM; actives 40% (n = 6,200);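 active = mean inhibition across replicates above about 50%, limit read from the data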
SENP6 confirm: human SENP6 inhibition, confirmed. shares compounds with SENP7 block. recombinant SENP6, Z-RLRGG-aminoluciferin luminescence. inhibition, % at 12.5 µM. actives 58% (n = 6,200)
SENP7 confirm: human SENP7 inhibition, confirmed | shares compounds with SENP7 block | recombinant SENP7, Z-RLRGG-aminoluciferin luminescence, 40 min | inhibition, % at 12.5 µM | actives 69% (n = 6,200)
Casp3 SENP sel: selectivity test for SENP inhibitors: human caspase-3 inhibition; inhibition, % at 12.5 µM; purified caspase-3, Z-DEVD-aminoluciferin luminescence, 60 min; actives 60% (n = 6,200); shares compounds with SENP7 block;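 active = mean inhibition above about 50%, limit read from the data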;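 also: plate controls were enzyme with DMSO for no effect and wells without caspase-3 for full effect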
Target sequence (P42574 28-227 limits assumed): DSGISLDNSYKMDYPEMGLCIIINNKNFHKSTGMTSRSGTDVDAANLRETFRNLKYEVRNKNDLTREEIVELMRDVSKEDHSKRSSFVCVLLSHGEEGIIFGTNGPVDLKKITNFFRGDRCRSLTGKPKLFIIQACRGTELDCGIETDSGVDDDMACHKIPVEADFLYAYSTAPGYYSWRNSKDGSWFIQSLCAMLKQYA
Luc interf: luminescence interference (SENP counter-screen); Pre-incubated SENP8/Z-RLRGG-aminoluciferin, luciferase luminescence interference; shares compounds with SENP7 block; AID 488919; inhibition, % at 12.5 µM; actives 39% (n = 6,200);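 active = mean inhibition above about 50% when retested at one dose, limit read from the data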;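 also: plate controls were DMSO wells with completed reaction for no effect and substrate without enzyme for full effect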
* hit, by the source's call; · = no result given.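 The calls were made as follows, unless noted: active = mean inhibition above about 50% in the one-dose retest (limit read from the data); inactive = the rest.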

SMILES	SENP6 inh	SENP7 block	SENP8 block-1	PPC-1+TRAIL kill	SENP8 block-2	C8 TRAIL sens	SENP8 confirm	SENP6 confirm	SENP7 confirm	Casp3 SENP sel	Luc interf
COc1ccccc1NS(=O)(=O)c1cc(N)ccc1N1CCCC1	11.4	-2.8	1.2	·	-356.4	-7.8	·	·	·	·	·
CCOC(=O)c1cc2c(=O)c3ccccc3oc2nc1C	58.0*	58.4*	43.6	·	7.0	10.9	42.3	42.8	67.2*	73.6*	18.8
COC(=O)c1cc(/C=C/c2ccccc2)[nH]n1	52.3*	47.4	37.0	·	-4.2	-26.8	49.1	45.9	81.9*	63.5*	15.7
COC(=O)c1ccc(OS(=O)(=O)N(C)C)cc1	-5.0	-0.2	-7.0	-5.8	8.1	-8.0	·	·	·	·	·
COc1ccc(OC)c(C(=O)c2coc3ccc(OC(C)=O)cc23)c1	-10.3	3.2	-0.2	8.6	-7.1	-2.2	·	·	·	·	·
CC(=Nc1ccc(C)cc1)c1sc2ccccc2c1O	94.0*	95.5*	90.1*	43.3	-52.9	62.4*	94.6*	95.8*	100.6*	85.0*	48.1
COc1ccc(-n2nnnc2SCC(=O)Nc2nnc(C)s2)cc1OC	-0.5	94.8*	-4.4	22.5	4.4	4.2	-23.6	-16.1	-6.9	-7.7	-4.6
COc1ccc2c(c1)CC/C(=C/c1ccco1)C2=O	90.6*	-4.9	82.8*	17.9	-71.6	49.7	96.3*	97.0*	101.5*	91.5*	93.7*
Cc1nc(/C(N)=N/OC(=O)c2ccccc2Cl)c(C(F)(F)F)o1	83.3*	88.2*	80.0*	11.6	-1.9	-19.1	87.9*	87.6*	97.9*	95.2*	88.2*
CN=c1scc(-c2ccc(F)cc2)n1/N=C/c1ccc(O)c(O)c1	61.8*	11.7	46.4	20.0	-31.0	74.0*	74.7*	71.8*	85.8*	39.1	60.2*
COC(=O)C1=C(C)NC(C)=C(C(=O)OC)C1c1ccc(OC(=O)c2oc3ccccc3c2C)c(OC)c1	-2.6	-6.4	-1.6	20.2	-362.5	-7.1	·	·	·	·	·
Cn1c(-c2nnn(-c3ccc(F)cc3)n2)cc2ccccc21	52.4*	11.3	39.1	18.5	·	·	17.3	9.7	13.2	7.8	-4.5
O=C(c1cc(-c2cccc(O)c2)on1)N1CCOCC1	62.7*	46.8	26.4	28.4	14.8	-12.2	48.0	41.7	69.8*	78.0*	59.0*
O=C(/C=C/Nc1ccc(Oc2ccccc2)cc1)c1ccco1	94.9*	97.7*	95.2*	49.0	-241.3	46.0	32.1	98.5*	102.2*	95.0*	18.9
CC(=O)c1c(C)[nH]c(C(=O)Nc2ccc(Cl)cc2)c1C	-6.5	-12.4	-9.1	·	-10.8	-6.1	·	·	·	·	·
Cn1c(SCC(=O)Nc2ccccc2)nnc1-c1ccc2nonc2c1	-0.9	2.8	1.9	-1.3	-45.2	24.7	·	·	·	·	·
CC(=O)Nc1ccc(C(=O)Nc2cc(C)on2)cc1	5.3	2.4	3.7	·	14.3	-11.7	·	·	·	·	·
COC(=O)NN=C1CCC(c2ccccc2)CC1 (stereo not drawn)	-14.7	4.1	0.4	·	4.5	0.4	·	·	·	·	·
Cn1ccnc1SCC(=O)Nc1ccc2c(c1)OC(F)(F)O2	-1.7	6.5	-4.5	20.1	·	·	·	·	·	·	·
CCCCN(C(=O)c1cc(S(=O)(=O)N2CCOCC2)ccc1Cl)c1c(N)n(CC(C)C)c(=O)[nH]c1=O	8.3	1.3	-0.2	·	12.2	-10.0	·	·	·	·	·
COc1ccc(-c2csc(NC(=O)c3ccccc3Br)c2C(=O)O)cc1	52.5*	5.8	29.8	·	5.0	-16.6	49.4	48.6	68.5*	47.9	61.6*
O=c1cc(-c2ccccc2)oc2cc(O)cc(O)c12	34.9	22.7	42.6	·	14.6	16.7	·	·	·	·	·
